Compound activity from PubChem BioAssay.
Nrf2 inh – blocks Nrf2 signaling; A549 ARE-Fluc reporter, luciferase luminescence, 18-24 h; Potency, µM (top dose mostly 46 µM), for the others: at the highest dose activity change, negative = inhibition, usual class: inhibitors; 2.1% of 360,000 active; AID 504444; also: % is scaled to controls: 0 for no effect and ±100 for the full control effect; nearly all actives have a fitted effect of over 60% in size
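Cells were seeded and rested 2 h, then exposed to compounds for 18-24 h. CellTiter-Fluor was read first as a viability measure. BugLite was added 15 min before the final luminescent read of ARE-luciferase activity in A549 cells.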
ATXN2 expr inh – inhibitors of ATXN2 expression. 0.72% of 360,000 active. Potency, µM (doses to about 57 µM), for inactives: at the top dose activity change, negative = inhibition, usual class: inhibitors. HEK-293 ATXN2-luciferase reporter, luminescence, 24 h; also: % is scaled to controls: 0 for no effect and ±100 for the full control effect; nearly all actives have a fitted effect of over 55% in size
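ATXN2-luciferase reporter cells (luciferase flanked by upstream and downstream ATXN2 gene portions) were treated 24 h at 37 °C with compounds at up to 57 uM. SteadyGlo luminescence gave expression; GF-AFC fluorescence gave viability.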
A549 tox – A549 cytotoxicity, counter-screen for Nrf2 inhibitors. A549 ARE-Fluc cells, CellTiter-Fluor viability, 18-24 h. Potency, µM (top dose mostly 46 µM), for inactives: at the highest dose activity change, negative = cytotoxicity, hits mostly inhibitors. 0.16% of 390,000 active; also: % is scaled to controls: 0 for no effect and ±100 for the full control effect
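A549 ARE-Fluc cells in 5% FBS OPTI-MEM, 5000 cells/well, rested 2 h then exposed to compounds in concentration-response for 18-24 h at 37 °C. Viability by CellTiter-Fluor fluorescence (Ex 405/Em 525) after 30 min; luciferase luminescence (BugLite, 15 min, RT) read afterwards.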
TGFb inhibitor – TGF-b pathway inhibition; HepG2 CAGA-GFP TGF-b/SMAD3 reporter, GFP fluorescence, 18 h; TGF-beta stimulated, 500 pg/mL final; Potency, µM (titrated, usually from 46.1 µM), for the others: at the highest dose activity, negative = inhibition, actives largely listed as inhibitors; 1.2% of 410,000 active; AID 588855; also: % is scaled to controls: 0 for no effect and ±100 for the full control effect; nearly all actives have a fitted effect of over 65% in size
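Using HEPG2 CAGA-GFP reporter cells at 1000 cells/well, we pinned test compounds, stimulated with recombinant TGF-beta (500 pg/mL final) and measured total well GFP after 18 h.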
HepG2 viability – HepG2 cytotoxicity, counter-screen for TGF-b inhibitors. HepG2 CAGA-GFP viability, ATP luminescence, 18 h. Potency, µM (series often up to 46.1 µM), without a hit: at the highest dose activity change, negative = cytotoxicity, most hits filed as cytotoxic. 0.76% of 410,000 active
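HepG2 CAGA-GFP cells (1000/well, DMEM with 1% FBS) received compound, then TGF-beta at 500 pg/mL final, and were incubated 18 hours at 37 degrees C. Viability was read by CellTiter-Glo luminescence. Media-only wells were set as complete cell-killing and DMSO as no toxicity.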
S2 tox – viability counter-screen for ATXN expression inhibitors. Potency, µM (doses to about 56.7 µM), actives largely listed as cytotoxic. 0.49% of 400,000 active. S2 cells (HEK-293 line with an ATXN2-luciferase reporter) viability, CellTiter-Fluor protease fluorescence, 24 h; also: nearly all actives have a fitted effect of over 40% in size
An asterisk follows results filed as active; i = inactive; ? = inconclusive; · = not tested or not shown; ! = not active in a repeat. An excerpt weighted towards active compounds, which were near 3.8% of everything screened. Calls follow the shape of the dose curve; as a rule, active = well fitted curve in the direction sought with a large enough effect; inconclusive = small, poorly fitted or top-dose-only effect, or another doubt; inactive = no such curve, though single readings can be large; an effect the other way counts as inactive or inconclusive. Potency is read from the fitted curve at half-maximal effect.

SMILES	Nrf2 inh	ATXN2 expr inh	A549 tox	TGFb inhibitor	HepG2 viability	S2 tox
CCN(C(=O)c1cccc(S(=O)(=O)N(C)C)c1)C12CC3CC(CC(C3)C1)C2	21µM*	-35%	-15%	-3%	-12%	i
CN(C)CCN1C(=O)c2cccc3cc(N)cc(c23)C1=O	·	5.4µM*	·	·	·	·
CC1Cc2ccccc2N1C(=O)CN1CCC(n2nnc3cc(C(F)(F)F)ccc32)CC1 (stereo unspecified)	16µM*	-22%	?	18%	-28%	?
COc1cccc(NC(=O)c2ccc3c(c2)OCCO3)c1	?	?	-11%	-24%	14µM*	i
CC1=C(C(=O)OC2CCCCCCC2)C(c2cccc(O)c2)NC(=O)N1 (stereo unspecified)	26µM*	-14%	-19%	-26%	-40%	?
CCCNc1ncc2c(=O)[nH][nH]c(=O)c2n1	0%	9%	-10%	-7%	0%	i
COc1cccc(OC)c1C(=O)Nc1ccc(C(=O)NCc2ccccc2)cc1	1%	5%	1%	5%	4%	i
Cc1cc(C)cc(OCCCn2c(CCNC(=O)C3CCCCC3)nc3ccccc32)c1	?	·	?	?	-34%	·
Cc1nn2c(NCCCn3ccnc3)cc(C(C)C)nc2c1-c1ccccc1	-12%	-36%	-10%	14%	-37%	i
S=C(NCCCN1CCOCC1)NCCCN1CCOCC1	-15%	-7%	10%	-17%	-1%	i
CCOc1ccccc1N1CCN(C(=O)c2ccc3c(c2)OCO3)CC1	-12%	3%	0%	4%	-15%	i
Cc1ccc(NC(=O)CN(C)S(=O)(=O)c2cccc3nsnc23)cc1Cl	18µM*	-1%	2%	5%	-13%	i
NC(=O)/C(=N\OC(=O)c1ccco1)c1nc(-c2ccc(Br)cc2)cs1	1%	-14%	-2%	-26%	-55%	i
Cc1ccc(NC(=O)NCC2CCN(Cc3cccc(Cl)c3)CC2)cc1Cl	-17%	?	0%	?	13µM*!	?
COc1ccc2nc(NC(=O)c3nc(S(=O)(=O)Cc4ccc(C)cc4)ncc3Cl)sc2c1	?	·	-23%	4.5µM*	-100%	·
COc1ccc(-c2ccc(NC(=O)c3ccco3)cc2)nn1	-22%	?	-2%	-11%	5µM*	i
Cc1ccc(S(=O)(=O)c2ncccc2N)cc1	-1%	·	0%	12%	2%	i
COc1ccc(S(=O)(=O)N2CCCCC2)cc1N(C)S(=O)(=O)c1ccccc1	-6%	-10%	13%	-11%	-33%	i
O=C(Nc1ccc(F)cc1)c1ccc(NC(=O)C2CCCO2)cc1 (stereo unspecified)	-5%	18%	-2%	3%	-17%	i
C[C@H](CO)N1C[C@H](C)[C@@H](CN(C)S(=O)(=O)c2cccs2)Oc2ccc(NS(=O)(=O)c3ccccc3)cc2C1=O	-20%	-5%	1%	4%	1%	i
COc1cc(=O)n2c(c1C(=O)NCc1ccco1)CCN(Cc1c(F)cccc1F)CC2	·	·	·	·	·	i
Cc1cc(Br)ccc1OCC(=O)NNC(=O)C(=O)Nc1ccccc1	7%	9%	8%	0%	-10%	i
COc1ccc(-n2ccc(-c3sc(NCc4cc(OC)c5c(c4)OCO5)nc3C)n2)cc1	·	·	·	·	·	i
CCOc1ccc(-c2oc3cc(Cl)ccc3c(=O)c2O)cc1OC	-11%	1%	0%	32%	-21%	i
CCn1c(CNC(=O)c2ccc(OC)cc2)nnc1SCC(=O)Nc1cccc(C)c1	-4%	1%	-8%	-40%	-5%	i
SMILES	Nrf2 inh	ATXN2 expr inh	A549 tox	TGFb inhibitor	HepG2 viability	S2 tox
O=C(NCCCc1nc2ccccc2n1Cc1ccc(F)cc1)C1CCCCC1	-22%	-39%	1%	13µM*	-53%	?
O=C(O)C1CCc2nc(NCc3ccccc3)nc(NCc3ccccc3)c2C1 (stereo unspecified)	25%	5%	1%	-6%	-3%	i
CC(=O)C1=C(c2ccc(Cl)c(Cl)c2)N(C(C)=O)n2c(C)nnc2S1	·	28µM*	7%	?	7.9µM*	?
CC(NC(=O)c1ccc([N+](=O)[O-])o1)C12CC3CC(CC(C3)C1)C2 (stereo unspecified)	-5%	-26%	0%	11µM*	-51%	i
C=CCC[C@H](Cc1ccc(F)cc1)C(=O)O[C@H](CNC(=O)[C@@H](CC=C)CC(=O)N(CCO)Cc1ccccc1)c1ccccc1	?	?	?	?	-58%	22µM*
COc1ccccc1S(=O)(=O)N1CCN(c2nc(-c3cccs3)nc3ccccc23)CC1	-10%	·	0%	·	·	·
Cc1ccc(C(C2=C(O)CC(C)(C)CC2=O)C2C(=O)CC(C)(C)CC2=O)s1 (stereo unspecified)	-10%	1%	-13%	-10%	-3%	i
CC(C)CN(C(=O)CN(C)C(=O)c1ccco1)c1c(N)n(CC(C)C)c(=O)[nH]c1=O	25%	3%	0%	10%	4%	i
O=C1CC[C@@H](OCc2ccccc2)CCN1CC[C@H](Sc1ccccc1)c1ccccc1	12%	3%	0%	?	-4%	i
CCNc1ccc(Br)cc(C(=O)/C=C/c2ccccc2Cl)c1=O	?	20µM*	?	37%	-61%	?
CCCCCn1c(=O)[nH]c2cc(C(=O)N3CCN(Cc4ccc5c(c4)OCO5)CC3)ccc2c1=O	0.82µM*	?	?	1%	-10%	i
COC1=C(Nc2ccc(C)cc2)C(=O)c2ccccc2C1=O	16µM*	5%	?	?	-89%	?
O=C(O)COc1ccccc1/C=N/NC(=O)C(O)c1ccccc1 (stereo unspecified)	5%	-10%	4%	21%	-3%	i
Cc1cc(NC2=CC(=O)C(=O)c3ccccc32)no1	?	-36%	?	?	-91%	?
Clc1cccc(Cl)c1CO/N=C/c1c(-c2ccccc2)nc2n1CCS2	18µM*	·	-24%	?	-10%	·
